{
  "source": "PubChem BioAssay",
  "note": "Activity calls are given as the source filed them. How the calls were made is not given here.",
  "data": [
    {"molecular_target": "Pantothenate synthetase (Mycobacterium tuberculosis (strain ATCC 25618 / H37Rv)) (UniProt P9WIL5)", "sequence (P9WIL5 whole entry, looked up)": "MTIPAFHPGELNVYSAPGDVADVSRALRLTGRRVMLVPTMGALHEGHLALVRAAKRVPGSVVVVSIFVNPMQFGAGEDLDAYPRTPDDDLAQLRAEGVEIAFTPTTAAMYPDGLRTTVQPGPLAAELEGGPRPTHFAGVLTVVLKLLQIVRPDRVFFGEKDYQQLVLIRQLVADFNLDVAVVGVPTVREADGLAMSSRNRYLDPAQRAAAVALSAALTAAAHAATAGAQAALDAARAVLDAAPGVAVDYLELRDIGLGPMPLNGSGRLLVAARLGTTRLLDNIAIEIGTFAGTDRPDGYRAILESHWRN", "assay": "Recombinant Mtb pantothenate synthetase (PanC) inhibitors, coupled enzyme, confirmatory (AID 375);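 further: 0% = full reaction with vehicle and 100% = no enzyme background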", "conditions": "coupled enzyme assay; at 10 µM, hits give high values", "values": [
      {"smiles": "CC(=O)N1CCc2cc(S(=O)(=O)NC(C(=O)NCc3ccccc3)C(C)C)ccc21", "note": "(stereo not drawn)", "inhibition": "3% (inactive)"},
      {"smiles": "CCn1c(=O)cc(OCC(=O)Nc2nc(C)cs2)c2ccccc21", "inhibition": "0% (inactive)"},
      {"smiles": "CCN(CC)C(=O)CSC1=C(C#N)C(c2ccco2)C(C(=O)OCCOC)=C(C)N1", "note": "(stereo not drawn)", "inhibition": "0% (inactive)"},
      {"smiles": "Cc1c(C(=O)NCc2ccccn2)sc2nc(-c3ccc(F)cc3)cn12", "inhibition": "0% (inactive)"},
      {"smiles": "CCn1c(SCC(=O)c2ccc3c(c2)OCCO3)nnc1-c1ccco1", "inhibition": "11% (inactive)"},
      {"smiles": "CCCS(=O)(=O)N1CCN(C(=O)CCC2CCCC2)CC1", "inhibition": "0% (inactive)"},
      {"smiles": "Cc1ccc(-n2ncc3c(=O)n(CC(=O)NCc4ccco4)cnc32)cc1", "inhibition": "0% (inactive)"},
      {"smiles": "CCN1CCN(S(=O)(=O)Cc2ccccc2)CC1", "inhibition": "0% (inactive)"},
      {"smiles": "Cc1c(NC(=O)c2cnn3c2NC(c2ccco2)CC3C(F)(F)F)c(=O)n(-c2ccccc2)n1C", "note": "(stereo not drawn)", "inhibition": "9% (inactive)"},
      {"smiles": "Cc1nc2ccc(NC(=O)N3CCC(c4ccccc4)C3)cc2nc1C", "note": "(stereo not drawn)", "inhibition": "0% (inactive)"},
      {"smiles": "O=C(c1ccccc1)N1CCN(CC2CC=CCC2)CC1", "note": "(stereo not drawn)", "inhibition": "0% (inactive)"},
      {"smiles": "CC(=O)N1c2c(cc(Br)cc2S(=O)(=O)N2CCN(c3ccccn3)CC2)CC1C", "note": "(stereo not drawn)", "inhibition": "0% (inactive)"},
      {"smiles": "COc1ccc(S(=O)(=O)Nc2ccc(S(=O)(=O)N3CCCCC3)cc2)cc1OC", "inhibition": "0% (inactive)"},
      {"smiles": "CCCN1C2CCCC1CC(NC(=O)Nc1cccc(C(C)=O)c1)C2", "note": "(stereo not drawn)", "inhibition": "1% (inactive)"},
      {"smiles": "CC(C)C(CO)NC(=O)CC(=O)NC(CO)C(C)C", "note": "(stereo not drawn)", "inhibition": "2% (inactive)"},
      {"smiles": "CCc1ccc2[nH]c(=O)c(C(c3nnnn3CC3CCCO3)N3CCN4CCCC4C3)cc2c1", "note": "(stereo not drawn)", "inhibition": "4% (inactive)"},
      {"smiles": "Cc1c(NC(=O)Cn2nc(C(=O)O)c3ccccc3c2=O)c(=O)n(-c2ccccc2)n1C", "inhibition": "0% (inactive)"},
      {"smiles": "CCOC(=O)N1CCN(C(=O)C2c3cc(OC)c(OC)cc3C(=O)N3CCc4ccccc4C23)CC1", "note": "(stereo not drawn)", "inhibition": "4% (inactive)"},
      {"smiles": "CCC(C)NC(=O)CS(=O)(=O)Cc1nc(-c2cccc(OC)c2)oc1C", "note": "(stereo not drawn)", "inhibition": "0% (inactive)"},
      {"smiles": "Cc1ccc2cc(C(c3nnnn3C3CCCC3)N3CCN(c4ccc(F)cc4)CC3)c(=O)[nH]c2c1", "note": "(stereo not drawn)", "inhibition": "6% (inactive)"},
      {"smiles": "CCOCC(=O)Nc1sc2c(c1C(=O)OCC)CCCC2", "inhibition": "0% (inactive)"},
      {"smiles": "COc1ccc(CCNc2oc(-c3ccco3)nc2C#N)cc1", "inhibition": "2% (inactive)"},
      {"smiles": "COc1ccc(NS(=O)(=O)c2c(C)[nH]c(=O)[nH]c2=O)c(OC)c1", "inhibition": "0% (inactive)"}
    ]}
  ]
}
